# Source: PubChem BioAssay AID1259415 (National Center for Advancing Translational Sciences (NCATS), 2018)
# Among all 410,000 compounds or so, about 18,000 (4.4%) were called active. Inconclusive results (about 7%) are left out. No stated cut-off is given here; in the data, active means activity change below about -60%; inconclusive means no clear call, values can overlap the other calls; inactive means above about -39%. The full list was thinned out, with actives kept by preference.
# Assay: qHTS Assay for inhibitors of the human cytomegalovirus (HCMV)
# Conditions: HFF cells, HCMV-luciferase reporter, 72 h; at 57.5 µM; stronger effect = lower value
# In short: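 Screen run at 2 compound doses on HFFs infected with reporter HCMV, MOI 1 PFU/cell. Luciferase activity from cell lysates at 72 h post infection gave inhibition relative to buffer-only and Salinomycin wells.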
# On the % scale 0 is the no-effect control and ±100 the full control effect.
row,SMILES,"activity change, negative = inhibition"
1,CCN(Cc1ccccc1)Cc1c(O)ccc2c(=O)c(-c3ccc(Cl)cc3Cl)coc12,1.81% (inactive)
2,O=C(Cn1cc(-c2nnnn2-c2ccc(Cl)cc2)c(=O)c2ccccc21)c1ccccc1,-9.79% (inactive)
3,Cc1ccc(C2c3[nH]c4ccccc4c3CCN2C(=O)c2cccc(C)c2)cc1 (stereo not given),-22.4% (inactive)
4,COc1ccc(C(=O)Nc2nc(-c3ccc(S(=O)(=O)N4CCOCC4)cc3)cs2)cc1,-98.4% (active)
5,Cc1ccc(S(=O)(=O)NC2CCCCCC2)cc1C(N)=O,-23.9% (inactive)
6,CCOC(=O)c1c(C)[nH]c(C)c1S(=O)(=O)N(C)CC(=O)N1CCN(c2ccccc2)CC1,-3.36% (inactive)
7,C[C@@H]1CN([C@@H](C)CO)C(=O)c2cc(NC(=O)C3CC3)ccc2O[C@H]1CN(C)C,34.3% (inactive)
8,Cc1cc(NC(=O)/C=C/C(=O)N(CC(=O)NC2CCCC2)c2ccc(F)cc2)no1,29.1% (inactive)
9,Cc1ccccc1-c1n[nH]c(=S)n1/N=C/c1ccc(-c2ccccc2Br)o1,-88.9% (active)
10,CCCSc1ncc(Cl)c(C(=O)Nc2sc3c(c2C(=O)NCCOC)CCCC3)n1,-24% (inactive)
11,OC(CNCC1CCCO1)Cn1c2ccc(Br)cc2c2cc(Br)ccc21 (stereo not given),2.12% (inactive)
12,CCOC(=O)CSc1nnc(CNC(=O)Cc2ccccc2)n1-c1ccccc1OC,-26.6% (inactive)
13,CCC(=O)Nc1c(C(=O)N2CCN(c3ccc(F)cc3)CC2)oc2ccccc12,-20.1% (inactive)
14,O=C(CSc1nc(C2CC2)nc2ccccc12)Nc1ccc2c(c1)OCCO2,-71.4% (active)
15,CCCC[C@@H]1CN=C(N)N1CCc1cc(C(F)(F)F)cc(C(F)(F)F)c1,-75% (active)
16,COc1ccc(OC)c(NC(=O)C2CCCN(S(=O)(=O)c3ccc4c(c3)CCCC(=O)N4)C2)c1 (stereo not given),5.92% (inactive)
17,O=C(NC1CC(=O)N(c2ccc(F)cc2)C1)C1CCCCC1 (stereo not given),31.9% (inactive)
18,CCc1nnc(SCc2nc(-c3cccc(C)c3)oc2C)c2cc3sc(C)cc3n12,22.7% (inactive)
19,C[C@H](CO)N1C[C@H](C)[C@@H](CN(C)C(=O)Nc2ccccc2F)OCc2cn(nn2)CCCC1=O,-6.88% (inactive)
20,Cn1c(-c2sc3cc(C(F)(F)F)cnc3c2-c2ccccc2)n[nH]c1=S,18.8% (inactive)
21,Cn1c(NC(=O)c2ccccc2)nc2ccccc21,-84.9% (active)
22,O=S(=O)(c1ccc2nc(N3CCN(c4cccc(Cl)c4)CC3)ccc2c1)N1CCCCC1,6.51% (inactive)

row,SMILES,"activity change, negative = inhibition"
1,CC(C)=CCCC(C)CN1CCC(n2nccc2NC(=O)c2ccccc2)CC1 (stereo not given),-18.5% (inactive)
2,CS/C(=C\[N+](=O)[O-])Nc1ccc(C)cc1,-61.4% (active)
3,COc1ccc(CCNC(=O)c2ccc(CS(=O)(=O)c3ccc(Br)cc3)o2)cc1OC,-92.4% (active)
4,Cc1cc(NC(=O)COC(=O)COc2ccc(Cl)cc2C)c([N+](=O)[O-])cc1C,26.5% (inactive)
5,O=C(NCCCO)C(=O)Nc1c2c(nn1-c1ccc(F)cc1)CSC2,-5.08% (inactive)
6,O=S(=O)(c1ccc(Br)cc1)c1nnn2c1nc(NC1CCCCCC1)c1sccc12,-2.26% (inactive)
7,COc1ccc(CN2CCOC2=O)cc1OC,-13.1% (inactive)
8,O=C(NCc1ccncc1)c1ccc(NS(=O)(=O)c2cccc([N+](=O)[O-])c2)cc1,-29% (inactive)
9,COc1ccc(-c2cc(C(F)(F)F)nc(SCC(=O)N(C)Cc3ccccc3)n2)cc1OC,-16.1% (inactive)
10,c1cncc(CNCCc2c[nH]c3ccccc23)c1,-8.49% (inactive)
11,NC(=O)c1ccc(NC(=O)COC(=O)c2c3c(nc4ccccc24)/C(=C\c2ccc4c(c2)OCO4)CCC3)cc1,-90.6% (active)
12,COc1cccc(C(O)Cc2nc3ccccc3n2C)c1OC (stereo not given),34.8% (inactive)
13,O=C(NNC(=O)c1ccccc1[N+](=O)[O-])Nc1ccccc1C(F)(F)F,-0.175% (inactive)
14,C/C(=N\NC(=O)CNc1cccc2ccccc12)c1ccc(Br)s1,21.2% (inactive)
15,CCCc1nn2c(=O)cc(COC(=O)c3ccc(NC(=O)C(C)Oc4ccccc4)cc3)nc2s1 (stereo not given),-18.3% (inactive)
16,Cc1ccc(Cl)cc1N1CCN(C(=O)CN2C(=O)COc3ccc(S(=O)(=O)N4CCOCC4)cc32)CC1,6.7% (inactive)
17,Cc1c(NS(=O)(=O)c2ccc(Cl)cc2)c(=O)n(-c2ccccc2)n1C,8.64% (inactive)
18,O=c1nc(N/N=C/c2ccco2)cn[nH]1,-3.52% (inactive)
19,CCn1c(-c2cccnc2Cl)nc2cc(C)c(C)cc21,-25.4% (inactive)
20,CC(=O)c1ccc(NC(=O)N[C@@H](Cc2ccccc2)C(=O)O)cc1,23.2% (inactive)
21,CCOc1ccc(-c2cc3nc(C4CCN(C(=O)OC(C)(C)C)CC4)c(C(=O)Nc4cccc(CC)c4)cn3n2)cc1,-18.2% (inactive)
22,CN(c1ccccc1)S(=O)(=O)c1cccc(C(=O)NNC(=O)c2ccncc2)c1,-31.6% (inactive)

row,SMILES,"activity change, negative = inhibition"
1,Cc1ccc(Cl)cc1NC(=O)Cc1ccc(-n2c(C)nc3cccnc32)cc1,0% (inactive)
2,Cc1nc(SCC(=O)NC2CCCC2)[nH]c(=O)c1C,-10.8% (inactive)
3,CCc1nnc(SCC(=O)Nc2cc(OC)ccc2OC)nc1CC,0% (inactive)
4,Cc1ccc(NC(=O)NNC(=O)c2sccc2-n2cccc2)cc1,-19% (inactive)
5,O=C(Nc1ccc2ccccc2c1)Nc1ccc2snnc2c1,-97.2% (active)
6,COc1ccc(CN2CCNC(=O)C2CC(=O)NCc2cn[nH]c2-c2ccccc2)c(F)c1 (stereo not given),-65.5% (active)
7,Cc1cc(C)c(S(=O)(=O)NN=C2c3ccccc3[C@H]3Cc4csc[n+]4[C@@H]23)c(C)c1,-27.2% (inactive)
8,O=C(CCNC(=O)c1ccc([N+](=O)[O-])cc1)Nc1ccccc1N1CCOCC1,-0.0167% (inactive)
9,COc1ccccc1CNC(=O)c1ccc(NC(=O)N2CC(C)Sc3ccccc32)cc1 (stereo not given),-6.59% (inactive)
10,COc1ccc(NC(=O)CSc2nnc(-c3nnn(-c4ccc(F)cc4)c3C)o2)cc1,10.5% (inactive)
11,Cc1ccc(CNC(=O)CCCNC(=O)c2ccc(Cl)cc2)n1C,43.4% (inactive)
12,O=C(N/C(=C\c1ccc(O)cc1)C(=O)N1CCCCC1)c1ccccc1,-16.2% (inactive)
13,O=C(O)CN1c2cccc3cccc(c23)S1(=O)=O,24.9% (inactive)
14,CCOc1ccc(/C=C(\C#N)c2nc3ccccc3c(=O)[nH]2)cc1OC,18% (inactive)
15,Cc1ccc(-c2cn3cc(C)ccc3n2)cc1,-91.4% (active)
16,Cc1cccc2nc(-c3ccc(Cl)s3)c(Nc3ccc4c(c3)OCCO4)n12,19.5% (inactive)
17,CC(=O)Nc1ccc(S(=O)(=O)N2CCN(CCCOc3cc(C)ccc3C)CC2)cc1,-65.9% (active)
18,CN(Cc1ccccc1)C(=O)c1cn(C)c2ccc(S(=O)(=O)N3CCCCC3)cc2c1=O,-4.78% (inactive)
19,Cc1cc(C)c2sc(NC(=O)c3ccc(S(=O)(=O)N4CCCC4)cc3)nc2c1,1.97% (inactive)
20,COC(=O)c1cc(NC(=O)CCS(=O)(=O)c2cc(Br)cc3c2N(C(=O)C2CC2)CC3)cc(C(=O)OC)c1,3.41% (inactive)
21,N#C/C(=C\c1ccc(-c2cccc([N+](=O)[O-])c2)o1)C(=O)NCCN1CCOCC1,-67.8% (active)
22,CC(C)(C)OC(=O)N[C@H](C(=O)OC(C)(C)C)c1ccc(Br)cc1,-16.8% (inactive)

row,SMILES,"activity change, negative = inhibition"
1,O=C(NCc1cccc(C(F)(F)F)c1)c1cccc(S(=O)(=O)N2CCN(Cc3ccccc3)CC2)c1,0.707% (inactive)
2,Cn1c(=O)sc2cc(NS(=O)(=O)c3ccc(C(C)(C)C)cc3)ccc21,-1.79% (inactive)
3,CCC(c1nc2ccccc2[nH]1)n1c(=O)c(-c2cccs2)nc2ccccc21 (stereo not given),-2.85% (inactive)
4,Cc1ccc(OCc2nc(C#N)c(N3CCCC3)o2)cc1,-14.4% (inactive)
5,Cc1cc(C)c(SCCc2ccncc2)c(C)c1,-63.8% (active)
6,NS(=O)(=O)c1ccc(CNC(=O)c2cc(S(=O)(=O)N3CCOCC3)ccc2N2CCCC2)cc1,-10.4% (inactive)
7,O=C(NCCN1C(=O)S/C(=C\c2cccnc2)C1=O)c1ccc(S(=O)(=O)N2CCCC2)cc1,3.64% (inactive)
8,Cc1ccc(Sc2ccncc2S(N)(=O)=O)cc1,55.9% (inactive)
9,Clc1ccc2c(c1)C1=C(C(c3ccncc3)O2)C(c2ccc(Br)cc2)n2ncnc2N1 (stereo not given),-78.3% (active)
10,COC(=O)c1cnc(N2CCN(c3ccccc3OC)CC2)c2ccccc12,-6.88% (inactive)
11,Cc1ccc(Oc2c(C(F)(F)F)oc3c(CN4CCCCC4)c(O)ccc3c2=O)cc1,13.5% (inactive)
12,COc1ccc(NC(=O)Cn2c(=O)n(Cc3ccc(C(=O)NCc4ccccc4Cl)cc3)c(=O)c3ccccc32)cc1,-25.8% (inactive)
13,O=C(CSCc1cnn(-c2ccccc2)c1-n1cccc1)NCc1ccccc1Br,-36.4% (inactive)
14,COC(=O)N(NC(=O)C(O)(C(C)C)C(C)C)c1ccccc1,2.98% (inactive)
15,O=C(Cn1cnc2ccccc2c1=O)Nc1cccc(S(=O)(=O)N2CCCCC2)c1,0% (inactive)
16,CCOc1ccc2ccccc2c1/C=N/NC(=O)c1c(C)cc(C)[nH]c1=O,-32.4% (inactive)
17,COc1ccc(Cn2c(C(=O)O)c(CNCc3cccc(OC)c3)c3ccc(C)cc32)cc1,-106% (active)
18,Cc1ccc(CCNC(=O)c2ccc(CS(=O)(=O)Cc3cccc(C)c3)o2)cc1,-17.4% (inactive)
19,NC(=O)C1CCN(C(=O)CC2C(=O)NCCN2Cc2cccc(Oc3ccccc3)c2)CC1 (stereo not given),-38.9% (inactive)
